Reference: PubChem BioAssay (Tox21)
Results filed as inconclusive are left out. Activity calls are given as the source filed them. Unless noted, the call rests on the fitted dose curve.

Key:
[1] = Nuclear factor erythroid 2-related factor 2/antioxidant responsive element (Nrf2/ARE) small molecule agonists: qHTS cell viability counter screen in human keratinocytes (AID 1919968; active means well fitted curve in the direction sought with a large enough effect in the repeat runs; an effect the other way counts as inactive or inconclusive; further: nearly all actives have a fitted effect of over 55% in size)
Method in brief: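 In human HaCaT keratinocytes stably expressing an ARE-driven luciferase, compound exposure lasted 23 h at 37 C under 5% CO2. Viable cells are quantified with a protease-based fluorogenic reagent (CellTiter-Fluor) read 1 h after addition.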

[2] = Nuclear factor erythroid 2-related factor 2/antioxidant responsive element (Nrf2/ARE) small molecule agonists: luciferase reporter gene qHTS assay in human keratinocytes (AID 1919969); further: nearly all actives have a fitted effect of over 35% in size
[3] = molecular target: Gonadotropin-releasing hormone receptor (Homo sapiens) (UniProt P30968); experiment: Human gonadotropin-releasing hormone receptor (GnRHR) small molecule agonists, calcium flux assay in GnRHR-HEK293 cells (AID 1920063); further: nearly all actives have a fitted effect of over 35% in size
Method in brief: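 Intracellular calcium rise is the read-out: engineered human GnRHR HEK293 cells, dye-loaded, are exposed to DMSO-dissolved compounds and fluorescence at Ex/Em 480/540 is tracked for 3 min.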

[4] = molecular target: KiSS-1 receptor (Homo sapiens) (UniProt Q969F8); experiment: Human kisspeptin (KISS1R) small molecule agonists, calcium flux assay in KISS1R-HEK293 cells (AID 1920064; active means well fitted curve in the direction sought with a large enough effect in the repeat runs; an effect the other way counts as inactive or inconclusive)
Method in brief: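 Concentration-response testing used 15 concentrations in triplicate on human KISS1R-expressing HEK293 cells. Calcium-dependent fluorescence (Ex/Em 480/540) was followed kinetically for 3 min after compound transfer.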

[5] = G protein-coupled receptor (GPCR) small molecule agonists, calcium flux assay: HEK293 wild type cell line counter screen (AID 1920065)
Method in brief: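 Fluorescence intensity signals activation. After overnight (18 h) culture and a 1 h calcium dye load at 37 C, compounds are added by pin tool and the plate read at 480/540 nm for 3 min in 1 s steps.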

[6] = p53 small molecule agonists, cell-based qHTS assay with human liver microsomes: qHTS cell viability counter screen (AID 1963579); further: nearly all actives have a fitted effect of over 45% in size
Method in brief: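 p53RE-bla cells, 4,000/well, dosed 5 hours after plating, with human liver microsomes (0.5 mg/mL final) plus NADPH (0.5 mg/mL final), 16 hours at 37 C. Viability read as CellTiter-Glo luminescence after 30 min at room temperature.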

[7] = p53 small molecule agonists, cell-based qHTS assay with rat liver microsomes: qHTS cell viability counter screen (AID 1963580); further: nearly all actives have a fitted effect of over 45% in size
Method in brief: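 Cytotoxicity counter screen: intracellular ATP measured by CellTiter-Glo luminescence in the same wells as the beta-lactamase reporter read, on HCT-116 p53RE-bla cells exposed 16 h at 37 C to compounds with rat liver microsomes and NADPH, each 0.5 mg/mL final.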

[8] = p53 small molecule agonists, cell-based qHTS assay: qHTS cell viability counter screen (AID 1963581); further: nearly all actives have a fitted effect of over 45% in size
Method in brief: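 Luminescence from CellTiter-Glo, reflecting ATP content, serves as the cytotoxicity measure; it is taken after the 2 h reporter substrate step in HCT-116 p53RE-bla cells dosed for 16 h at 37 C.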

[9] = molecular target: 5-hydroxytryptamine receptor 2A (Homo sapiens) (UniProt P28223); experiment: 5-hydroxytryptamine receptor 2A (HTR2A) small molecule agonists, cell-based qHTS assay (AID 1963587); further: nearly all actives have a fitted effect of over 30% in size
Method in brief: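 CHO cells stably expressing human HTR2A, plated 18 h, loaded with calcium dye 1 h at 37 C. Agonist mode: compounds added and intracellular calcium fluorescence recorded kinetically for 2 min at 1 sec intervals.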

[10] = molecular target: Muscarinic acetylcholine receptor M1 (Homo sapiens) (UniProt P11229); experiment: Cholinergic receptor muscarinic 1 (CHRM1) small molecule antagonists, cell-based qHTS assay (AID 1963588); further: nearly all actives have a fitted effect of over 40% in size
Method in brief: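 Compounds were tested at 15 concentrations in three independent runs. Dye-loaded CHRM1-CHO cells were exposed 5 min at room temperature before stimulation by acetylcholine added at 50nM. Intracellular calcium was read kinetically on FDSS for 3 min.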

[11] = molecular target: Muscarinic acetylcholine receptor M1 (Homo sapiens) (UniProt P11229); experiment: Cholinergic receptor muscarinic 1 (CHRM1) small molecule agonists, cell-based qHTS assay (AID 1963589); further: nearly all actives have a fitted effect of over 35% in size
Method in brief: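 Fluorescent calcium dye reports M1 activation in stably transfected CHO cells. Compounds, 15 concentrations, added after 1 h dye loading at 37 C; kinetic reading at 1 sec intervals.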

[12] = cAMP Responsive Elements (CRE) small molecule agonists, cell-based qHTS assay (AID 1963590)
Method in brief: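 Compound exposure lasted 3 h at 37 C/5% CO2 in CRE-bla HEK 293T cells grown in assay medium with 10% dialyzed FBS and 25 mM HEPES. Reporter signal came from LiveBLAzer B/G FRET substrate, 2 h, room temperature.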

[13] = cAMP Responsive Elements (CRE) small molecule antagonists, cell-based qHTS assay (AID 1963591; active means well fitted inhibition curve with a large enough effect in the signal ratio in the repeat runs, not every such curve was filed as active; the % refers to the signal ratio)
Method in brief: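 Stimulation used NKH477 at a final 0.25 uM for 3 h in compound-treated CRE-bla HEK293T cells, seeded 18 h beforehand. Reporter activity was measured with LiveBLAzer B/G FRET substrate after 2 h at room temperature.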

[14] = molecular target: Beta-2 adrenergic receptor (Homo sapiens) (UniProt P07550); experiment: Adrenergic beta2 receptor (ADRB2) small molecule antagonists, cell-based qHTS assay (AID 1963592); further: series mostly up to about 92 µM; nearly all actives have a fitted effect of over 50% in size
Method in brief: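 Assay format: CHO-ADRB2 cells, 18-20hr seeding at 37C/5% CO2, then compound plus 1nM isoproterenol agonist mix for 0.5hr RT. Homogeneous time-resolved fluorescence cAMP detection after 1hr, expressed as 665/615 nm ratio.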

[15] = molecular target: D(2) dopamine receptor (Homo sapiens) (UniProt P14416); experiment: Dopamine D2 receptor (DRD2) small molecule agonists, cell-based qHTS assay (AID 1963594); further: nearly all actives have a fitted effect of over 35% in size
Method in brief: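 HEK293 cells stably expressing human DRD2, pre-treated with PDE inhibitor Ro20-1724 (0.1 mM final) and compound 10 min at room temperature, then stimulated with NKH477 (200nM […]) for 30 min. cAMP read by HTRF (665/620 nm).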

[16] = molecular target: D(2) dopamine receptor (Homo sapiens) (UniProt P14416); experiment: Dopamine D2 receptor (DRD2) small molecule antagonists, cell-based qHTS assay (AID 1963595; active means well fitted inhibition curve with a large enough effect in the signal ratio in the repeat runs, with a control signal flat; the % refers to the signal ratio)
Method in brief: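 Antagonist mode in DRD2-HEK293 cells: after compound addition with 0.1 mM Ro20-1724, cells received quinpirole (12 nM) and NKH477 (200 nM) for 30 min at room temperature; HTRF cAMP read after 1 h detection.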

[17] = molecular target: Beta-2 adrenergic receptor (Homo sapiens) (UniProt P07550); experiment: Adrenergic beta2 receptor (ADRB2) small molecule agonists, cell-based qHTS assay (AID 1963593);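 further: CHO cells stably overexpressing human ADRB2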
Method in brief: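 CHO cells stably over-expressing ADRB2 were plated overnight at 37C, then dosed with compounds plus a stimulation mix containing 100uM IBMX and 25uM Ro-20-1724 for 0.5hr at room temperature. cAMP was measured by HTRF competition, 1hr.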

[18] = molecular target: 5-hydroxytryptamine receptor 2A (Homo sapiens) (UniProt P28223); experiment: 5-hydroxytryptamine receptor 2A (HTR2A) small molecule antagonists, cell-based qHTS assay (AID 1963586); further: nearly all actives have a fitted effect of over 45% in size
Method in brief: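 CHO cells stably expressing human HTR2A were plated for 18 h at 37 C, then loaded with calcium dye for 1 h. Compounds were preincubated 5 min at room temperature before DOI (4 nM solution) was added. Kinetic fluorescence was read for 3 min.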

[19] = p53 small molecule agonists, cell-based qHTS assay with rat liver microsomes (AID 1963578)
Method in brief: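 p53RE-bla cells, 4,000/well, pre-incubated 5 h, then given compounds plus rat liver microsomes (0.5 mg/mL final) and NADPH (0.5 mg/mL final). Incubation 16 h at 37 C; beta-lactamase reporter read by LiveBLAzer fluorescence after 2 h at room temperature.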

[20] = p53 small molecule agonists, cell-based qHTS assay (AID 1963582; active means well fitted activation curve with a large enough effect in the signal ratio in the repeat runs, not every such curve was filed as active; the % refers to the signal ratio)
Method in brief: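 After plating, p53RE-bla cells sat 5 h in the incubator; compounds or DMSO vehicle were pinned in; a 16 h incubation at 37 C followed; FRET substrate was added and, 2 h later at RT, fluorescence was measured.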

Measured: Potency

Chain of Beta-2 adrenergic receptor (Homo sapiens) (P07550 whole entry, looked up): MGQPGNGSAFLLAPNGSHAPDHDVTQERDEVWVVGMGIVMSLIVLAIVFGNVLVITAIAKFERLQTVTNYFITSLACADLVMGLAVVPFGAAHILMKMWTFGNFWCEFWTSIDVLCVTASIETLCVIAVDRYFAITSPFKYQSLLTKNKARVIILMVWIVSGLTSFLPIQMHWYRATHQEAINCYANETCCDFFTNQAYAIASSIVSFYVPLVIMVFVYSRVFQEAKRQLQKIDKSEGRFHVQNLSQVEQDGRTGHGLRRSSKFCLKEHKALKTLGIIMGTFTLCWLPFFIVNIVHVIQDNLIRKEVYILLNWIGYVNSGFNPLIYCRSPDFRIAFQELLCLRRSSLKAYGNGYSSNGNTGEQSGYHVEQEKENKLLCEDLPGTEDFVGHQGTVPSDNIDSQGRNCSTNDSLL
Chain of D(2) dopamine receptor (Homo sapiens) (P14416 whole entry, looked up): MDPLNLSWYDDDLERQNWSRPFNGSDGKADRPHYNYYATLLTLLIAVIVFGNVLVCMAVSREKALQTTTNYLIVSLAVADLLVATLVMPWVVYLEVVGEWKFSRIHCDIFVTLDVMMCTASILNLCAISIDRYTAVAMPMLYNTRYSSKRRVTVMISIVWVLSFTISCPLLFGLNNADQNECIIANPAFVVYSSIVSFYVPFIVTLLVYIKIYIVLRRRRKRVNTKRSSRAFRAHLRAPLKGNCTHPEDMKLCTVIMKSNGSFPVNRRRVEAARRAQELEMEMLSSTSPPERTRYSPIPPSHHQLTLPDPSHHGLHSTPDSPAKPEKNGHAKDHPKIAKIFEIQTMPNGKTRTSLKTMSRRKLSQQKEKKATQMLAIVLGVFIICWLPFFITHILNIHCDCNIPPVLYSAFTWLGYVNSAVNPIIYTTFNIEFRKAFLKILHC
Chain of Gonadotropin-releasing hormone receptor (Homo sapiens) (P30968 whole entry, looked up): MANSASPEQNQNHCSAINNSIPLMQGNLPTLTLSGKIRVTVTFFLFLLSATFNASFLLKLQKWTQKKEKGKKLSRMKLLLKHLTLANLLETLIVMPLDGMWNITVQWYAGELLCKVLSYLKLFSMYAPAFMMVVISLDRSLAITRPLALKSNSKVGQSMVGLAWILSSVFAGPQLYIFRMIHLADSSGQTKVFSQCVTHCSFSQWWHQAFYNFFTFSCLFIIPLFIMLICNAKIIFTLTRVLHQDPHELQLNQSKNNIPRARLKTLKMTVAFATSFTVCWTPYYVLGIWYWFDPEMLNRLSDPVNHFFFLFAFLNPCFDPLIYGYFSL
Chain of Muscarinic acetylcholine receptor M1 (Homo sapiens) (P11229 whole entry, looked up): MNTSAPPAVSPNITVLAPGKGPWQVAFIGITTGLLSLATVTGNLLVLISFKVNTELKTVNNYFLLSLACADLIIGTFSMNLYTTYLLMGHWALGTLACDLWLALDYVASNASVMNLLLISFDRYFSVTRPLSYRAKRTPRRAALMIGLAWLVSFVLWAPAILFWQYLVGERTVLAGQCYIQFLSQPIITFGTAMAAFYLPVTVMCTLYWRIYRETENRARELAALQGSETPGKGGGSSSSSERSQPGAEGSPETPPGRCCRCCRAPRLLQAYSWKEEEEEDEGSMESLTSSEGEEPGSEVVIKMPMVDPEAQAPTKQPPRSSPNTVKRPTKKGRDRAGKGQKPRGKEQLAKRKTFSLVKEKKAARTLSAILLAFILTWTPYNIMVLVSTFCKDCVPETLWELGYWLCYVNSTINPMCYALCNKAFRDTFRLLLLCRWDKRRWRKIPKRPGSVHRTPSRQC
Chain of 5-hydroxytryptamine receptor 2A (Homo sapiens) (P28223 whole entry, looked up): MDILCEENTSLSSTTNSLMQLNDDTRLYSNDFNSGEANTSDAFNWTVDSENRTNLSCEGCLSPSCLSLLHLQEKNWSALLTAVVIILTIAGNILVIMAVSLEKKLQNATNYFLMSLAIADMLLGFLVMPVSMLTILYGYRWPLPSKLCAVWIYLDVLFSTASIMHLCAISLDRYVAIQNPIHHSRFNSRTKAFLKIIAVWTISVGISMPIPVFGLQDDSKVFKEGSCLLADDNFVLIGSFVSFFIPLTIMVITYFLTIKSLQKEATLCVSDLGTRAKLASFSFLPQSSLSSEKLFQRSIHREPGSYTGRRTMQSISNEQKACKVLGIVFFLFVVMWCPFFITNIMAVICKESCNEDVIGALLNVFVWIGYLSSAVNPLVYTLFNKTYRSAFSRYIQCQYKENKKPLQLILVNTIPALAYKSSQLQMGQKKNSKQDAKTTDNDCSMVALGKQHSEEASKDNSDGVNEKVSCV
Chain of KiSS-1 receptor (Homo sapiens) (Q969F8 whole entry, looked up): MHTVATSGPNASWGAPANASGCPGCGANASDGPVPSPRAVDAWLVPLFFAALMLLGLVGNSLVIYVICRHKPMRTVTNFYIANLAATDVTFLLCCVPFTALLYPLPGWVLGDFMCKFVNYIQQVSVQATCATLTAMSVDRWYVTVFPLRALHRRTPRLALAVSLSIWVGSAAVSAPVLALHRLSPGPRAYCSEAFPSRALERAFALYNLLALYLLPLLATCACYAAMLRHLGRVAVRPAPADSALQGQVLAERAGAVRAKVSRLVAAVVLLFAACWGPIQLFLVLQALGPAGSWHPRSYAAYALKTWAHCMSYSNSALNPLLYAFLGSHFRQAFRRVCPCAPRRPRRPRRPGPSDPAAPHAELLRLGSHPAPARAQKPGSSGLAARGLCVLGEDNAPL

Oc1c(Br)cc(Br)cc1Br
not listed: [17] | [18] | [19] | [20]
inactive: all other assays above

O=P1(NCCCl)OCCCN1CCCl (configuration not stated)
not listed: [9] | [10] | [11] | [13] | [16] | [18] | [19] | [20]
inactive: all other assays above

CN(N=O)c1ccccc1
not listed: [17] | [19] | [20]
inactive: all other assays above

C[C@]12CC[C@H](O)CC1=CC[C@@H]1[C@@H]2CC[C@]2(C)C(=O)CC[C@@H]12
inactive: [1] | [2] | [3] | [4] | [5] | [6] | [7] | [8] | [14] | [15] | [16]

CCC[N+]1(C)CCCCC1
not listed: [11] | [18] | [19] | [20]
inactive: all other assays above

C=Cc1cccc(CCl)c1
not listed: [5] | [17]
inactive: all other assays above

CC12CC1(C)C(=O)N(c1cc(Cl)cc(Cl)c1)C2=O (configuration not stated)
not listed: [5] | [14] | [17]
inactive: all other assays above

CCCCOC(=O)c1ccccc1C(=O)O
not listed: [5] | [17] | [20]
inactive: all other assays above

N#CCCCCC#N
not listed: [5] | [10]
inactive: all other assays above
